Source: PubChem BioAssay AID488896 (Broad Institute, 2010)
The campaign covered roughly 320,000 compounds. About 3,100 (0.97%) were called active. This excerpt belongs to a sample that is enriched for actives. Unmarked numbers belong to inactive results.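 The calls were made as follows: active = mean replicate inhibition of at least 70% and a set share of replicates each scoring 70 or more; inconclusive = meets just one of the two criteria; inactive = fails both criteria.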

The molecules below were run against Scavenger receptor class B member 1 (Mus musculus) (UniProt Q61009) (assay: inhibitors of SR-BI mediated HDL lipid uptake, primary screen, ldlA[mSR-BI] cells, fluorescence, single point (AID 488896;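 also: 0% = median of neutral control wells and 100% = median of positive control wells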)). Conditions: ldlA[mSR-BI] CHO cells, DiI-HDL uptake fluorescence, 3 h; at 12.5 µM; active compounds read high.
Sequence of Scavenger receptor class B member 1 (Mus musculus) (Q61009 whole entry, looked up): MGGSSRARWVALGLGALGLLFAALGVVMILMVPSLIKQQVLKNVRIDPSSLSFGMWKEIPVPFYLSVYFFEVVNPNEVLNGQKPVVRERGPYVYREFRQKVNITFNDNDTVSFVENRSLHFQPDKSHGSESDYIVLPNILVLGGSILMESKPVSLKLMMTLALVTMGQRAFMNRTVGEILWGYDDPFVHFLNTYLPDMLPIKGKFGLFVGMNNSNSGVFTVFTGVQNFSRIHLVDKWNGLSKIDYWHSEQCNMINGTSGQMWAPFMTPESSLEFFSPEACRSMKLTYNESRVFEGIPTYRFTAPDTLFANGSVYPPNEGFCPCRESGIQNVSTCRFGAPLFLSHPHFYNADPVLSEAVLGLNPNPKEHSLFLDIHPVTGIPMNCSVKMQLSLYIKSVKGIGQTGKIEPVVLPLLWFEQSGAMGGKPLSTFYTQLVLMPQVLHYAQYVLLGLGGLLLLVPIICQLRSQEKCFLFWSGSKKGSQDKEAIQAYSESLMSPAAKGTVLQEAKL

| SMILES | inhibition |
| --- | --- |
| Cc1ccccc1N/N=C/c1ccc(N2CCOCC2)cc1 | 15.9% |
| CC(C)CC(=O)N1CCN(Cc2cccc(Cl)c2)CC1 | -7.62% |
| NS(=O)(=O)c1cccc(NC(=O)CSc2nc3ccccc3n2-c2ccccc2)c1 | 23.7% |
| COc1ccc(Nc2nc(-c3cccnc3)nc3ccccc23)cn1 | 31.9% |
| CCC1CCCCN1C(=S)Nc1ccc(C(C)=O)cc1 (stereo not given) | -13.3% |
| O=C(CC(=O)c1cccnc1)c1ccccc1 | 1.21% |
| CCOC(=O)c1nc(Nc2ccc(C(=O)OC)cc2)c2ccccc2n1 | 33.7% |
| O=C(CSc1nnc(-c2c[nH]c3ccccc23)n1-c1ccc(F)cc1)NCc1ccco1 | 20.6% |
| O=C(CC1Sc2ccccc2NC1=O)NNc1ccc(Cl)c(Cl)c1 (stereo not given) | 45.6% |
| O=C(NCCCO)c1cc2c([nH]c3ccccc32)c(-c2ccc(F)cc2)n1 | 73.4% (active) |
| COc1ccc(CCNC(=O)c2ccc(NC(=O)CC3SC(N4CCCCC4)=NC3=O)cc2)cc1OC (stereo not given) | 66.6% |
| CC1=CC(C)(C)N(C(=O)CSc2nnc(-c3ccccc3)o2)c2ccc(C)cc21 | 73.5% (active) |
| CCc1nnc(NC(=O)c2cc(S(=O)(=O)N3CCN(CC)CC3)ccc2Cl)s1 | -25.4% |
| O=C(NOCc1ccccc1)c1cccc([N+](=O)[O-])c1 | -13.8% |
| CC(Nc1ccc([N+](=O)[O-])cc1[N+](=O)[O-])c1ccccc1 (stereo not given) | 21.4% |
| COc1ccc(-c2c(C)cc3oc(=O)cc(-c4ccccc4)c3c2C)cc1OC | 66.6% |
| CN(C)/N=C/c1cc(Cl)cc([N+](=O)[O-])c1O | -14.6% |
| CC(=O)N1CCN(C(=O)Nc2cccc(C(F)(F)F)c2)CC1 | -9.59% |
| CCC(=O)Nc1ccccc1N1CCN(S(C)(=O)=O)CC1 | -20.6% |
| NNc1cccc(C=Cc2ccccc2)cc1=O | 16.6% |
| C/C(=N\NC(=O)c1ccc(NS(=O)(=O)c2cccs2)cc1)c1ccc2ccccc2c1 | 75.7% (active) |
| COC(=O)C1CC2=C(CC(C)(C)CC2=O)N(c2ccccc2)C1=O (stereo not given) | -15.5% |
| Cc1ccc(S(=O)(=O)n2oc(=O)c(C3CCCCC3)c2N)cc1 | -8.19% |

| SMILES | inhibition |
| --- | --- |
| CSc1ncnc2c1ncn2CC(=O)C1CCC2C3CCC4=CC(=O)CCC4(C)C3CCC12C (stereo not given) | -12.4% |
| CN(C(=O)COc1ccccc1)c1nnc(-c2ccncc2)s1 | 70.2% (active) |
| Cc1cc(C(=O)NNC(=O)c2ccccc2O)c(C)o1 | 13.4% |
| CCNCCC(=O)N1c2ccccc2Sc2ccc(NC(=O)OCC)cc21 | -8.72% |
| CCOC(=O)c1ccc(NC(=S)N2CCCC2)cc1 | -10.4% |
| O=C1NCC(c2ccccc2)(c2ccccc2)C(=O)N1 | -22.9% |
| CC(C)(C)OC(=O)NNc1c2ccccc2nc2ccccc12 | 23.2% |
| O=C(NCc1ccco1)c1ccc(Cn2c(=O)c3sccc3n(Cc3ccc(F)cc3)c2=O)cc1 | 28.8% |
| CCCCCCCCNS(=O)(=O)CCNC1CCCCC1 | -5.35% |
| O=C(COC(=O)c1cc(S(=O)(=O)N2CCCCC2)ccc1Cl)NCc1ccco1 | 17.2% |
| COC(=O)c1nc2n(n1)C(c1ccc([N+](=O)[O-])cc1)C(C(=O)Nc1ccc(Cl)cc1)=C(C)N2 (stereo not given) | -8.37% |
| Cc1cc(NC(=O)C(C)SCC(=O)Nc2cccc(S(=O)(=O)N3CCCCCC3)c2)no1 (stereo not given) | 41.5% |
| O=C(NN=Cc1ccccc1O)NN=Cc1ccccc1O | 79.8% (active) |
| Cc1c(Cl)c([N+](=O)[O-])nn1Cc1ccc(C(=O)N/N=C\c2cc(Cl)ccc2O)o1 | 129% (active) |
| COc1cccc(/C=N/NC(=O)CNC(=O)c2ccc(S(=O)(=O)N3CCOCC3)cc2)c1OC | 8.73% |
| COC[C@@H]1NS(=O)(=O)c2ccc(Br)cc2O[C@H]1c1ccccc1 | 5.43% |
| Brc1ccc(-c2csc(N/N=C/c3ccc4c(c3)OCO4)n2)cc1 | 79.4% (active) |
| CCOc1ccc(NC(=O)N2CCN(CC)CC2)cc1 | -5.71% |
| C/C(=N\NC(=O)c1ccc2ccccc2c1)c1cccnc1 | -22.1% |
| CCOc1ccc(NC(=O)CN(C)C(=O)CCSc2ccc(F)cc2)cc1OCC | 39.6% |
| CN1C(c2ccc(F)cc2)=CS/C1=C(/C#N)c1nnc2n1-c1ccccc1SC2 | 32.2% |
| COc1ccc(CCC(=O)Nc2ccc(Cl)c(S(=O)(=O)N3CCOCC3)c2)cc1OC | 60.3% |
| Cc1ccc(C2=Nc3c(ccc4ccccc34)C(c3ccncc3)=NN2)cc1 | 2.19% |

| SMILES | inhibition |
| --- | --- |
| CCOc1ccc(N/C=C/C(=O)c2ccccc2)cc1 | -1.21% |
| Cc1ccc(C)c(NS(=O)(=O)c2ccc(OCC(=O)NCc3cccnc3)cc2)c1 | -23.5% |
| O=C1/C(=C\c2ccc([N+](=O)[O-])cc2)CS(=O)(=O)C/C1=C/c1ccc([N+](=O)[O-])cc1 | 17.7% |
| Nc1ccc2[nH]c(=S)sc2c1 | 5.71% |
| Cc1ccc(C)c(N2CCN(C(=O)CCCn3c(=O)c4cccn4c4cccnc43)CC2)c1 | 84.4% (active) |
| COc1cc2[nH]c(O)c(C=O)c2cc1OC | -52% |
| COc1ccc(CCNC(=O)COc2cc(C)cc3oc(=O)c(C)c(C)c23)cc1OC | 6.42% |
| CC(C)C[C@H]1CN([C@@H](CC(C)C)CN2CCC[C@@H]2CN2C(=O)C(=O)NC[C@@H]2Cc2ccccc2)C(=O)C(=O)N1CCc1ccccc1 | 20.9% |
| O=C(N/N=C/c1cc([N+](=O)[O-])ccc1O)/C(=C\c1cccs1)NC(=O)c1ccccc1 | 113% (active) |
| O=C1C(Cl)=C(Oc2ccccc2)C(=O)c2ccccc21 | 13.1% |
| COc1cc(CNC2CCCC2)c(Br)cc1OCc1ccccc1 | 79.2% (active) |
| Cc1nc(-c2ccc(Cl)cc2)sc1C(=O)NN | 25.2% |
| CCOc1ccc(-n2c(SCC(=O)Nc3cc(C(=O)O)ccc3Cl)nc3ccccc3c2=O)cc1 | -14% |
| O=C(Nc1ccc(S(=O)(=O)Nc2nccs2)cc1)c1cccc(S(=O)(=O)N2CCOCC2)c1 | -0.76% |
| CCOC(=O)C/C(C)=N\Nc1ccc([N+](=O)[O-])cc1[N+](=O)[O-] | -9.86% |
| O=C(Nc1ccc(C(=O)O)cc1)/C(=C/c1ccc([N+](=O)[O-])cc1)NC(=O)c1ccccc1 | -3.79% |
| C=CCCC(=O)N1C[C@H]2CON(C)[C@H]2C[C@H]1c1cccc(Nc2ccccc2)c1 | 2.33% |
| CCOc1ccc(-n2c(O)c(/C=N/Nc3nnc(C)c(=O)[nH]3)c3ccccc3c2=O)cc1 | 108% (active) |
| COc1ccc(C(=O)Nc2cccc(/C=C(/CCC(=O)O)c3nc4ccccc4s3)c2)cc1 | 36.4% |
| O=C(O)/C=C\C(=O)Nc1ccc(OCc2ccccc2)cc1 | -11.2% |
| Cc1ccc(N=C2SCCCN2C(=O)c2cccc(N3C(=O)CCC3=O)c2)cc1Cl | 32.4% |
| O=C(c1ccc2c(c1)C(=O)N(Cc1ccncc1)C2=O)N1CCN(S(=O)(=O)c2ccc(OC(F)(F)F)cc2)CC1 | -23.1% |
| N#CC1(Nc2ccc(-c3ccc(Cl)cc3)cc2)CCCC1 | 5.44% |

| SMILES | inhibition |
| --- | --- |
| CSCCC(NC(=O)COc1ccccc1)C(=O)OCc1ccc(Cl)cc1 (stereo not given) | -22.7% |
| COc1ccc(/C=C/C2=CC(C)(C)NC(=S)N2)c(OC)c1 | 78.2% (active) |
| Cc1ccc(NC(=O)c2ccc(Cl)nc2)cc1S(=O)(=O)N1CCOCC1 | 74.1% (active) |
| Cc1ccccc1OCC(=O)Nc1ccc(S(=O)(=O)N2CCOCC2)cc1 | -12.4% |
| Brc1ccc(-c2csc(N/N=C/c3cccnc3)n2)cc1 | 37.2% |
| COc1ccc2sc(-c3ccc(N(C)C)cc3)c(C#CCO)c2c1 | 99.4% (active) |
| CN(CCc1ccccc1)C(=O)c1cccc(NC(=O)Cc2cccc(NC(=O)C3CCCN(C(=O)CCc4ccccc4)C3)c2)c1 (stereo not given) | 78.5% (active) |
| COc1ccc(-c2nc3c(s2)CCc2onc(-c4ccc(Br)cc4)c2-3)cc1 | 58.7% |
| Nc1cc2c(cc1Br)-c1ccc(F)cc1C2=O | 22.3% |
| COc1cc(CN2CCC(C(N)=O)CC2)ccc1OCc1ccccc1 | -14.9% |
| CC(NC(=O)c1ccccc1)C(=O)OCC(=O)Nc1cccc(S(=O)(=O)N2CCCC2)c1 (stereo not given) | -1.56% |
| NNC(=O)c1ccc(Cl)cc1Cl | -14.8% |
| O=C(NNC(=O)c1ccc2ccccc2c1)c1ccc(Cl)cc1 | -17.1% |
| COc1cccc(C(=O)NCCS(=O)(=O)NCC2CCCO2)c1 (stereo not given) | -26.7% |
| O=C1C=C(NS(=O)(=O)c2ccccc2)C(=O)c2ccccc21 | -17.2% |
| COc1cccc(C=CC(=O)C=CC=Cc2ccccc2)c1 | -11.1% |
| Cc1ccc(C)c(S(=O)(=O)N(C)c2ccc(OC(=O)C3CCN(C(=O)c4ccc(F)cc4)CC3)cc2)c1 | 12.3% |
| COc1ccc(C)cc1Nc1nc(C)nc2c1oc1ccccc12 | -8.2% |
| COc1ccc(C(CNC(=O)c2cc(S(=O)(=O)Nc3cccc(C)c3)ccc2C)N2CCCC2)cc1 (stereo not given) | -20.9% |
| COc1ccc2oc(C(=O)OCC(=O)N(CC(C)C)c3c(N)n(Cc4ccccc4)c(=O)[nH]c3=O)c(C)c2c1 | 71% (active) |
| N#Cc1c(NC(=O)c2ccc(N3CCOCC3)c([N+](=O)[O-])c2)sc2c1CCCC2 | 83.7% (active) |
